From PubChem BioAssay (Tox21)
Inconclusive results are not listed. A call without a number means that no potency is given here. Calls of active or inactive are those of the source. Calls come from the whole dose curve; as a rule, active = well fitted activation curve with a large enough effect in the signal ratio in the repeat runs (not every such curve was filed as active); inconclusive = weak or mixed curves; inactive = flat fitted curve, though single readings scatter; the % refers to the signal ratio.

Test: qHTS assay to identify small molecule agonists of H2AX (AID 1224845)
Details: CHO-K1 phospho-H2AX Ser139 HTRF, 3 h; series mostly up to 154 µM
Excerpt: National Center for Advancing Translational Sciences [NCATS]
NIH Chemical Genomics Center [NCGC]
U.S. Environmental Protection Agency [EPA]
National Institutes of Environmental Health Sciences [NIEHS]
National Toxicology Program [NTP]
U.S. Food and Drug Administration [FDA]
HTRF phospho-H2AX (Ser139) assay (Cisbio Bioassays, US) enables the quantitative detection of the histone variant H2AX when phosphorylated on serine 139. When double-stranded DNA breaks, either by ionizing radiation or endogenous physiological processes, H2AX becomes phosphorylated at Ser139. This phospho-Ser139 serves as a sensitive biomarker for the detection of such breaks, localizing the site of DNA repair. So, HTRF phospho-H2AX Ser139 is a pertinent assay to study genome stability, the cell cycle, DNA repair, and it serves as a biomarker for cancer, and to understand aging. Wild type CHO-K1 cells were used to identify the inducers of Phospho-H2AX Ser 139 from the Tox21 10K compound collections.
Tox21 Assay Protocol Summary:
The CHO-K1 cells suspended in culture medium containing 10% FBS were dispensed at 1000 cells/ 3 ul/well in 1536-well white wall/solid bottom plates (Greiner Bio-One North America, NC) using a Multidrop Combi (Thermo Fisher Scientific Inc., Waltham, MA). After the assay plates were incubated at 37C overnight, 23 nl of compounds at 15 concentrations (from 5-48 columns) or positive control (from 1 to 4 columns) were transferred to the assay plates using a Pintool station (Wako, San Diego, CA) into each well resulting in a final DMSO concentration of 0.76%. After 3hr incubation at 37C, 1 uL/well Supplemented Lysis buffer (diluted 100 fold blocking reagent in lysis buffer) (HTRF Phospho-H2A.X (S139) Assay kit from Cisbio US Inc., Bedford, MA) was added using a Flying Reagent Dispenser (FRD) (Aurora Discovery, CA). After 10sec spin at 1000 rpm in a plate centrifuge, the assay plates were incubated at room temperature for 30 min. Then followed by the addition of 1 uL/well detection buffer (containing a mixture of two antibodies, one labeled with cryptate, Anti pH2AX (S139)-K and another labeled with d2, Anti H2AX-d2) using FRD. After incubation at room temperature for 24 hr, the time resolved fluorescence at excitation 320 nm and emissions at 665 nm and 620 nm was measured using an Envision plate reader (PerkinElmer, Waltham, MA).

Structure (SMILES) | Potency | activation (H2AX phosphorylation)
O=[N+]([O-])c1ccc(NCCO)c(OCCO)c1 | inactive | –
CCC(Cl)CCC(Cl)C(Cl)CC(Cl)C(Cl)C(Cl)CCl (stereo not given) | inactive | –
NC(=O)C(c1ccccc1)(c1ccccc1)[C@@H]1CCN(CCc2ccc3c(c2)CCO3)C1 | inactive | –
c1ccc(CNCCNCc2ccccc2)cc1 | inactive | –
COC(=O)c1ccc(I)cc1S(=O)(=O)NC(=O)Nc1nc(C)nc(OC)n1 | inactive | –
S=C([S-])NCCNC(=S)[S-].[Mn+2] | inactive | –
CCCCCCCCCCCCCCCCOS(=O)(=O)O | inactive | –
O=S(c1cc(Cl)cc(Cl)c1O)c1cc(Cl)cc(Cl)c1O | inactive | –
COc1ccc2cccc(CCNC(C)=O)c2c1 | inactive | –
C[N+]1(CC2COC(c3ccccc3)(C3CCCCC3)O2)CCCCC1 (stereo not given) | inactive | –
CCCCCCCCCCCCCCOS(=O)(=O)O | inactive | –
C#Cc1cccc(Nc2ncnc3cc(OCCOC)c(OCCOC)cc23)c1 | inactive | –
CN(Cc1ccc(C(C)(C)C)cc1)Cc1cccc2ccccc12 | inactive | –
CN(C)c1ccc(/C=C/c2ccc([N+](=O)[O-])cc2)cc1 | – | -1.3% [at 14 µM] (inactive)
O=C1[C@H]2CCCC[C@H]2C(=O)N1CCCCN1CCN(c2nsc3ccccc23)CC1 | inactive | –
O=C(O)c1nc(Cl)c(Cl)c(Cl)c1Cl | inactive | –
CCC(C)O (stereo not given) | inactive | –
CCCCCCOC(=O)NC(=N)c1ccc(NCc2nc3cc(C(=O)N(CCC(=O)OCC)c4ccccn4)ccc3n2C)cc1 | inactive | –
O=C(NCCO[N+](=O)[O-])c1cccnc1 | inactive | –
CCCCCCc1ccc(-c2ccc(C#N)cc2)cc1 | inactive | –

Structure (SMILES) | Potency | activation (H2AX phosphorylation)
OCCNCc1ccccc1 | inactive | –
O=C(OCCc1ccccc1)c1ccccc1 | inactive | –
O=[N+]([O-])c1ccc2[nH]ncc2c1 | inactive | –
CC(CC=O)c1ccccc1 (stereo not given) | inactive | –
COc1ccnc(CS(=O)c2nc3ccc(OC(F)F)cc3[nH]2)c1OC (stereo not given) | inactive | –
COC(C)(C)CCO | inactive | –
CCCCCCCCO[C@@H]1O[C@H](CO)[C@@H](O)[C@H](O)[C@H]1O | inactive | –
O=C(O)C1(C(=O)Nc2ccc(Cl)cc2Cl)CC1 | inactive | –
O=CC1CC=CCC1 (stereo not given) | inactive | –
C/C=C(/C(=C/C)c1ccc(OC(C)=O)cc1)c1ccc(OC(C)=O)cc1 | inactive | –
C[C@@H]1C[C@H]2[C@@H]3CCC4=CC(=O)C=C[C@]4(C)[C@@]3(F)[C@@H](O)C[C@]2(C)[C@@]1(O)C(=O)COC(=O)c1ccncc1 | inactive | –
OCc1cc(C(O)CNCCCCCCOCCCCc2ccccc2)ccc1O (stereo not given) | inactive | –
O=C(Nc1ccc(S(=O)(=O)N2CCOCC2)cc1)c1cc(Cl)ccc1NS(=O)(=O)c1ccc(Cl)s1 | inactive | –
NCC(=O)CCC(=O)O | inactive | –
Nc1ncn([C@H]2C[C@H](O)[C@@H](CO)O2)c(=O)n1 | inactive | –
COc1cc(C(=O)OCCCN2CCCN(CCCOC(=O)c3cc(OC)c(OC)c(OC)c3)CC2)cc(OC)c1OC | inactive | –
CN1C[C@H]2c3ccccc3Oc3ccc(Cl)cc3[C@@H]2C1 | inactive | –
C[C@@H]1C[C@H]2O[C@@]3(O[C@@H]2C(C)(C)O)[C@H](O)[C@@]2(C)[C@@H]4CC[C@H]5C(C)(C)[C@@H](O[C@@H]6OC[C@@H](O)[C@H](O)[C@H]6O)CC[C@@]56C[C@@]46CC[C@]2(C)[C@@H]13 | inactive | –
OC(CN1CCC(Cc2ccc(F)cc2)CC1)c1ccc(Cl)cc1 (stereo not given) | inactive | –
NCC(=O)O | – | 0.478% [at 31.6 µM] (inactive)
